High-throughput results from PubChem.
Tau fibril ThT: inhibitors of human tau fibril formation, thioflavin T binding; AID 1460; 270,000 tested, 2.1% active; P10636; recombinant tau K18 P301L, heparin-induced fibrillization, ThT fluorescence; Potency, µM (series often up to 57.4 µM), inactives show at the highest dose activity, negative = inhibition, most hits filed as inhibitors; also: potency is read from the fitted curve at half-maximal effect; nearly all actives have a fitted effect of over 55% in size
Target sequence (P10636 561-689 P618L limits assumed): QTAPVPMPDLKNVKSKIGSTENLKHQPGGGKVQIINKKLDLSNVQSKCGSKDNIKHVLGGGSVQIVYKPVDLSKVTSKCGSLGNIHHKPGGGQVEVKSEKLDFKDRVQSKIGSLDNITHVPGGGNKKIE
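K18 P301L tau (15 uM + 0.24 uM Alexa 594-tagged), heparin 20 uM, NaOAc pH 7, 6 h 37 C; ThT 30 uM, 1 h RT, ex 450/em 510 nm.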
USP1-UAF1 inh: USP1/UAF1 (human) deubiquitinase inhibition; recombinant USP1/UAF1, Ub-Rhodamine cleavage fluorescence; AID 743255; 390,000 tested, 0.23% active; Potency, µM (top dose mostly 57.1 µM), inactives show at the highest dose activity change, negative = inhibition, actives largely listed as inhibitors; O94782; also: potency is read from the fitted curve at half-maximal effect; nearly all actives have a fitted effect of over 60% in size
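USP1/UAF1 complex at 1 nM was preincubated with compound for 15 min at room temperature, then Ub-Rho substrate (150nM final) was added. Fluorescence (480/540 nm) was read kinetically, 6 reads every 60 seconds.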
Tau fluor counter: counter-screen for tau fibril formation inhibitors. tau K18 P301L (four-repeat tau fragment) Alexa594 fluorescence, heparin fibrillization. Potency, µM (highest dose often 57.7 µM), for the others: top-dose activity change, negative = decrease. 280,000 tested, 0.93% active. AID 1463; also: potency is read from the fitted curve at half-maximal effect; nearly all actives have a fitted effect of over 55% in size
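Human K18 P301L tau (15 uM unlabeled plus 0.24 uM Alexa 594-labeled, final) in 100 mM sodium acetate pH 7 was mixed with compound and 20 uM heparin and incubated 6 hr at 37 C.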
FBPA coupling cs: counter-screen for Giardia aldolase inhibitors: coupling enzyme system. coupling enzyme system counterscreen, AmpLite Red fluorescence. activity change, negative = inhibition, % at 58.2 µM, hits read low. 290,000 tested, 0.67% active. AID 2472; in the data active = activity change below about -30%
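Final compound at 57.5 uM, incubated 10 min at RT with coupling enzyme reagent (glyceraldehyde-3-phosphate), then 20 min with substrate and AmpLite Red detection. Fluorescence read at 525/598 nm; tests interference with the coupling assay, not aldolase inhibition.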
Tau FP inhib: blocks human tau fibril formation measured by polarization. K18 P301L tau heparin fibrillization, Alexa594 FP, 6 h. Potency, µM (series often up to 57.7 µM), without a hit: at the highest dose activity, negative = inhibition, actives largely listed as inhibitors. 280,000 tested, 0.39% active. AID 1468; also: potency is read from the fitted curve at half-maximal effect; nearly all actives have a fitted effect of over 55% in size
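Read-out: fluorescence polarization of Alexa 594-labeled tau (0.24 uM), 555 nm excitation, 632 nm emission. Mixtures held 15 uM unlabeled K18 P301L, compound and 20 uM heparin, pH 7 acetate buffer, incubated 6 hr at 37 C.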
The depositor's hits bear a star; ? = inconclusive; . = no result shown; ! = not confirmed by another sample; [ ] = another dose, or the depositor's remark. Sampled rows, rich in hits. Any-hit rate of the full collection: about 2.3%. Unless noted, calls follow the shape of the dose curve; as a rule, active = well fitted curve in the direction sought with a large enough effect; inconclusive = small, poorly fitted or top-dose-only effect, or another doubt; inactive = no such curve, though single readings can be large; an effect the other way counts as inactive or inconclusive. % is scaled to controls: 0 for no effect and ±100 for the full control effect.

SMILES	Tau fibril ThT	USP1-UAF1 inh	Tau fluor counter	FBPA coupling cs	Tau FP inhib
O=C1CC(N(CCc2ccccc2)C(=S)Nc2ccccc2)C(=O)N1c1ccc(Br)cc1 (centres undefined)	?	-25%	?	-5	7.9µM*
Cc1ccccc1N=Nc1ccc(O)c2ncccc12	?	5%	-17%	0	8%
CCOC(=O)c1sc2nc(C)cc(C)c2c1N	?	-5%	-7%	2	6%
CC(=O)c1cccc(-c2ccc3c(=O)[nH]c(Nc4ccccc4)cc3c2)c1	.	3.2µM*	.	.	.
CCOc1ccc(C2c3[nH]c4ccccc4c3CCN2C(=O)CCc2ccccc2)cc1 (centres undefined)	-5%	-11%	-10%	.	-4%
COC(=O)c1c(-c2cccs2)csc1NC(=O)c1ccc(C(C)C)cc1	?	-13%	-19%	.	?
Cc1ccccc1OCCSc1nc2ccc(NC(=O)c3cccc(F)c3)cc2s1	?	-13%	?	.	14µM*
COc1cc(/C=N/NC(=O)c2ccccc2)ccc1O	-16%	0%	-2%	-4	2%
Cc1csc(N/N=C/c2ccc(O)c([N+](=O)[O-])c2)n1	5µM*	-12%	?	-4	-2%
COc1ccc2[nH]cc(CC(N)C(=O)O)c2c1 (centres undefined)	?	.	-27%	0	-12%
COc1ccc(N/N=C(\C=N\O)C(=O)c2ccc(OC)cc2)cc1	13µM*	-13%	?	4	16%
COC(=O)CCCC1=CC2=CC(=O)C(C)(OC(=O)c3cccs3)C(=O)C2=CN1CCc1ccccn1 (centres undefined)	11µM*!	?	-9%[11.6 µM]	-31*!	?
COc1ccc(C(=O)C2C3C4COC(O4)C(=O)C3C3C=Cc4ccccc4N32)c(OC)c1 (centres undefined)	20µM*	.	20µM*[fluorescent]	-17	11µM*
COc1ccc(OC)c(S(=O)(=O)NCc2cccn2Cc2cccc(C)c2)c1	-7%	-9%	-22%	.	5%
c1ccc(CNc2ncnc3ccc(-c4ccoc4)cc23)cc1	.	.	.	-1	.
CC(C)c1nc2ccc(C(=O)NCc3ccccc3Br)cc2o1	-5%	-7%	-10%	.	-2%
CCOc1cc(CNc2ccc(O)cc2)ccc1OCc1ccc(Cl)cc1Cl	13µM*	8.9µM*	?	-52*	22µM*
Clc1cccc(CN2CCC(Cc3ccccc3)CC2)c1	18µM*	0%	13µM*[quencher]	-4	-6%
CC1(C)Oc2ccc3ccc(=O)oc3c2/C(=C/Nc2cccc(O)c2)C1=O	?	-25%	?	0	-5%
CC(Sc1ccccc1)C(=O)NCCc1ccccc1 (centres undefined)	.	-15%	.	4	.
O=C(/C(=N/N=C/c1ccc(O)c(O)c1)c1ccccc1)c1ccccc1	?	-22%	13µM*[quencher]	-7	-7%
Cc1ccc(C(=O)N/N=C/c2ccc(-c3ccccc3[N+](=O)[O-])o2)cn1	7%	-20%	4%	-61*	6%
COc1ccc(NC(=O)CC2C(=O)N(c3ccc(F)cc3)C(=O)N2Cc2ccco2)cc1 (centres undefined)	5%	-3%	-5%	.	1%
COc1ccc(-c2cn3ccccc3n2)cc1[N+](=O)[O-]	?	11%	-14%	-2	3%
COc1cc(/C=N/N=C2/C(=O)Nc3ccccc32)cc(OC)c1O	11µM*	-18%	?	-1	?
SMILES	Tau fibril ThT	USP1-UAF1 inh	Tau fluor counter	FBPA coupling cs	Tau FP inhib
Cc1nn(-c2ccccc2)c2c1C(c1ccc(O)c(O)c1)N1C(=N2)C(Nc2ccccc2)=Nc2ccccc21 (centres undefined)	?	-24%	14µM*[quencher]	-5	-10%
Cc1cccc(OCCSc2nc3ccc(NC(=O)c4cccs4)cc3s2)c1	7%	-23%	?	.	7.1µM*
COC(=O)c1scc(-c2ccc(C)cc2)c1S(=O)(=O)Nc1cc(OC)c(OC)c(OC)c1	-11%	-19%	-18%	.	10%
CSc1nc2sc3c(c2c(=O)n1-c1ccc(C)c(Cl)c1)CCN(C(C)=O)C3	?	-25%	-21%	.	-14%
CCOC(=O)CC(NS(=O)(=O)c1ccc2[nH]cc(C(=O)O)c(=O)c2c1)c1ccc(OCC)c(OC)c1 (centres undefined)	.	15%	.	0	.
COc1ccccc1C1NC=C([N+](=O)[O-])C=C1[N+](=O)[O-] (centres undefined)	11µM*	-21%	?	-17	?
